The list is not random: actives were taken first. Their share in the collection is about 1.6%.
PfHsp40 yeast = rescue of PfHsp40-mediated yeast toxicity. AID 504582. growth rescue, % at 12.5 µM. actives 0.68% (n = 340,000). S. cerevisiae expressing PfHsp40, growth rescue, ATP luminescence; in the data active means growth rescue above about 28%, passing the limit was not always enough; inconclusive means no clear call, values can overlap the other calls;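 further: yeast W303a lacking pdr1 and pdr3 grown in galactose medium; growth measured after three days at 30 °C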
SARS 3CLpro inh = SARS-CoV 3CLpro protease inhibition; P0C6X7; recombinant SARS-CoV 3CLpro, quenched FRET peptide cleavage; inhibition, % at 6 µM; actives 0.14% (n = 290,000); AID 1706; in the data active means inhibition above about 12%
Vc quorum ag = quorum light induction in luxS cqsA deficient V. cholerae | V. cholerae BH1578 lux reporter, luminescence, 6 h | activation, % at 18.7 µM | actives 0.16% (n = 350,000) | AID 588436; in the data active means activation mostly above about 9.7%, no sharp cut-off; inconclusive means no clear call, values can overlap the other calls; inactive means mostly below about 3.7%
PrPC TRFRET = cell surface PrPC inhibition, primary TR-FRET screen. P04156. TR-FRET read-out. inhibition, % at 13.8 µM. actives 0.43% (n = 370,000); in the data active means inhibition above about 24%; further: 0% = median of the test wells and 100% = reference compound wells
PriA SSB inh = blocks PriA binding to SSB C-terminal tail; actives 0.6% (n = 430,000); AlphaScreen SSBct-PriA binding, biotinylated peptide; inhibition, % at 33 µM; in the data active means inhibition mostly above about 37%, no sharp cut-off; inactive means mostly below about 20%;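 further: plate controls were negative control peptide for no effect and reference peptide for full effect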
PrP UTR inh = suppresses PrP 5' UTR mRNA reporter expression | cell-based PrP 5' UTR mRNA reporter, plate reader | inhibition, % (no concentration beside the values) | actives 0.35% (n = 340,000); in the data active means inhibition above about 52%; further: 0 = median of the neutral control wells
PrP 5UTR single = prion 5' UTR mRNA inhibition, cherry-pick retest. actives 48% (n = 1,100). inhibition, % at 2.5 µM. AID 504592. shares compounds with PrP UTR inh. cell-based prion protein 5' UTR reporter, plate reader; in the data active means inhibition above about 54%; inconclusive means no clear call, values can overlap the other calls
An asterisk follows results filed as active; i = inactive; ? = inconclusive; . = no result given.

SMILES	PfHsp40 yeast	SARS 3CLpro inh	Vc quorum ag	PrPC TRFRET	PriA SSB inh	PrP UTR inh	PrP 5UTR single
CN1C(=O)C(=Cc2ccc(N3CCCCC3)o2)C(=O)N(C)C1=S	1.3	-1.0	-0.5	-3.1	-7.0	54.3*	-12.0
Cc1csc(NC(=O)C2CCCN(c3ccc(-c4ccc(Cl)cc4)nn3)C2)n1 (stereo unspecified)	.	.	.	.	15.0	.	.
CNC(=O)CS(=O)(=O)C1CCN(S(=O)(=O)C2CC2)CC1	.	.	.	.	-8.0	.	.
CS(=O)(=O)N1N=C(c2ccc3c(c2)OCO3)CC1/C=C/c1ccccc1 (stereo unspecified)	.	.	.	.	-7.0	.	.
COc1ccc(NC(=S)NCc2cccs2)cc1	0.1	-0.4	-0.2	-3.8	-7.6	75.3*	-12.0
COC(=O)c1cnc(NNS(=O)(=O)c2ccc(Cl)cc2)nc1C(F)(F)F	-1.6	1.6	i	1.3	-4.5	-25.6	.
O=C(NNC(=O)c1cccs1)c1ccco1	3.1	5.3	5.6	-2.8	-4.3	64.4*	88.4*
Cc1ccc(C)c(S(=O)(=O)Nc2ccc(O)cc2)c1	-0.7	5.2	i	-1.3	-5.3	-16.3	.
O=C(Nc1ccc(Cl)cc1)Nc1ccccc1C(=O)O	-1.6	2.5	0.0	-0.1	-6.0	-17.6	.
CCc1ccccc1NC(=O)C(=O)NCC(C)(O)CSC (stereo unspecified)	.	.	.	.	-20.0	.	.
C=CCn1c(C)cc(C2=NNC(=NC(C)(C)C)SC2)c1C	-1.0	-1.7	-0.3	3.0	31.6	65.4*	66.4*
Cc1cc(S(=O)(=O)Nc2ccc3c(c2)C(=O)NCCO3)ccc1F	.	.	.	.	4.0	.	.
CC(O)C1C=CC=CC(=O)OC2CC3OC4C5OC5(C)CCC4(COC(=O)C4OC4(C)C(O)CO1)C2(C)C31CO1 (stereo unspecified)	.	.	-1.9	90.2*	.	83.2*	82.4*
Cc1cccc[n+]1C1C(c2ccccc2)C(C#N)=C(C(=C=[N-])C#N)NC1(O)C1CC1 (stereo unspecified)	1.4	-5.5	-1.2	.	35.6	-17.7	.
CN1CCN(c2ccc(NC(=O)N3CCc4ccccc43)cc2)CC1	-2.1	-1.6	-0.6	0.2	3.6	63.6*	?
C[C@@H]1COC(=O)[C@@H](Cc2ccc(F)cc2)C/C=C\C[C@H](CC(=O)N(CCO)Cc2ccccc2)C(=O)N1	0.7	.	-0.1	-3.2	-2.2	85.2*	-13.8
CCc1csc(NS(=O)(=O)c2ccc(NC(=O)C(c3ccccc3)c3ccccc3)cc2)n1	.	.	.	.	-29.0	.	.
CCCC(=O)NC(=S)Nc1c(C)cc(Br)cc1C	0.0	2.3	-0.7	6.6	-6.2	-49.8	.
Cc1cc(C(=O)COc2cccnc2[N+](=O)[O-])c(C)n1-c1ccccc1	0.4	-2.0	-3.7	6.2	5.0	58.4*	?
CC(C)c1ccc(NC(=S)NCc2cccs2)cc1	2.6	2.9	i	-0.1	-16.4	-22.5	.
Cc1ccc(S(=O)(=O)N2CCN(C(=O)N(C)C)CC2)cc1	1.0	0.1	i	-1.4	-6.0	61.6*	-58.0
C=CCSc1nnc(NC(=O)CSc2nnc(C)s2)s1	0.2	3.2	i	2.6	-17.6	81.0*	-34.1
CCN(CC)c1ccc(/C=C/c2cc(-c3ccccc3)nc(-c3ccccc3)c2)cc1	.	.	.	.	-12.0	.	.
CN(C(=O)c1cc2ccccc2oc1=O)C1(C)CCS(=O)(=O)C1 (stereo unspecified)	-1.3	5.2	-0.6	0.5	-7.4	81.3*	-4.4
COc1ccc2c(c1)/C(=C/c1cc(OC)c(OC)c(OC)c1)C(=O)N2	-2.3	.	i	1.6	-2.2	64.2*	73.1*
SMILES	PfHsp40 yeast	SARS 3CLpro inh	Vc quorum ag	PrPC TRFRET	PriA SSB inh	PrP UTR inh	PrP 5UTR single
Cc1cc(=O)oc(C)c1C(=O)N1CCN(C(c2ccccc2)c2ccccc2)CC1	-0.2	-4.2	.	-0.6	-9.0	72.5*	-21.2
O=C(NCc1ccc(F)cc1)C(=O)NC[C@@H](c1ccco1)S(=O)(=O)c1ccc(Cl)cc1	.	.	.	.	-6.0	.	.
O=C(CSc1nnc(-c2ccccc2)o1)Nc1ccccc1C(F)(F)F	.	.	.	.	-10.0	.	.
Cc1nnc(SCc2ccccc2CSc2nnc(C)s2)s1	-0.8	-0.8	-0.3	-2.3	-0.6	60.1*	13.9
COc1ccccc1N1CCN(C(=O)[C@H]2CCc3nc[nH]c3C2)CC1	.	.	.	.	0.0	.	.
CC1CN(C(=O)CCC(=O)NCc2ccc(Cl)cc2)c2ccccc2S1 (stereo unspecified)	1.4	-1.3	-0.5	13.6	-8.9	62.9*	-13.2
Nc1cc(=O)[nH]c(SCCSc2cc(Cl)ccc2Cl)n1	-0.1	0.0	i	10.8	-7.4	57.7*	39.2
Cc1c(C(=O)Nc2ccc(-c3ccc(N4CCN(C)CC4)nn3)cc2)cccc1[N+](=O)[O-]	.	.	.	.	2.0	.	.
c1ccc(C(Nc2cccnc2)c2ccccc2)cc1	1.5	.	i	0.8	-0.4	71.2*	-12.9
COc1ccc(OC)c(-c2nnc3n2N=C(c2ccc(OC)c(OCC4CC4)c2)CS3)c1	1.1	.	-5.0	.	-8.9	67.3*	93.1*
COC(=O)C1=C(C)N=C2SCCC(=O)N2C1c1ccc(OC)cc1OC (stereo unspecified)	.	.	.	.	-4.0	.	.
Cc1cc(C2=NNC(=NC3CC3)SC2)c(C)n1Cc1ccco1	0.0	6.2	-0.3	-1.9	-6.8	87.7*	86.9*
O=C1NC(Cc2ccccc2)C(=O)N1Cc1cc([N+](=O)[O-])cc2c1OCOC2 (stereo unspecified)	1.5	2.2	-3.6	-0.6	-6.3	70.9*	-10.0
COc1ccc(OC)c(C2C=C(c3ccc(C)c(C)c3)Nc3nnnn32)c1 (stereo unspecified)	-0.5	.	-0.6	2.5	-27.9	68.7*	3.1
COc1ccc(S(=O)(=O)N2c3cc(Cl)ccc3Oc3nc4ccccc4nc32)cc1	-0.3	1.3	-0.4	-1.7	6.2	71.1*	88.4*
CC1CC(C)CN(C(=O)Cn2c(-c3nonc3N)nc3ccccc32)C1 (stereo unspecified)	-0.2	2.1	-0.4	0.2	-10.4	2.0	.
CC(=O)OC(C)(C)/C=C/C(=O)[C@](C)(O)[C@H]1[C@H](O)C[C@@]2(C)[C@@H]3CC=C4[C@H](C[C@H](O)C(=O)C4(C)C)[C@]3(C)C(=O)C[C@]12C	1.0	0.3	-2.9	.	.	79.2*	88.1*
COc1ccc(CCNC(=O)c2c(-c3ccccc3)noc2C)cc1OC	3.7	4.3	-3.6	8.1	-11.7	-24.6	.
CCn1cc(NC(=O)Nc2cc(Cl)ccc2OC)c2ccccc21	.	.	.	.	-11.0	.	.
N#CC1(Nc2ccc(S(N)(=O)=O)cc2)CCCC1	-1.9	.	1.6	9.0	3.2	73.8*	-13.5
O=C(Nc1cccc(S(=O)(=O)N2CCOCC2)c1)c1cnn2c(C(F)F)cc(-c3ccccc3)nc12	0.2	0.2	3.1	7.0	0.4	79.5*	17.7
COC(=O)c1oc2ccc(Br)cc2c1NC(=O)CCCN1C(=O)c2ccccc2C1=O	1.2	1.4	i	6.4	-4.9	56.8*	-12.3
O=[N+]([O-])c1ccc(/C=N/Nc2ccc3ccccc3c2)o1	0.1	4.6	i	-0.4	.	18.9	.
COCCOc1cc(NC(=O)c2sccc2Oc2ccc([N+](=O)[O-])cc2F)c(Cl)cc1Cl	-0.9	4.9	4.2	-14.4	26.1	-8.8	.
CCNC(=S)N/N=C(\C)c1ccc(N2CCOCC2)cc1	5.1	-5.0	i	3.2	.	-30.5	.
COc1cccc(NC(=O)C2CCCN(c3ccc(-c4ccccc4)nn3)C2)c1 (stereo unspecified)	.	.	.	.	5.0	.	.
O=C(/C=C\Nc1ccc2c(c1)OCO2)c1ccccn1	1.0	6.3	i	-2.6	-9.9	80.5*	77.6*

From PubChem
